Drawing on PubChem BioAssay (EPA / NIEHS), this text covers outcome and AC50 for 23 molecules.

Test [1] in a line: APR_HepG2_MitoMembPot_72hr: Apredica 72-hour HepG2 Assay for Mitochondrial Membrane Potential (AID 2282917). The following applies: imaging, actives raise or lower the signal. In short, it runs like this: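 HepG2 cells dosed 72 hr with compound at 0.39–200 uM in duplicate, 0.5% v/v DMSO final. Mitochondria stained with 250 nM MitoTracker Red CMXRos for 30 min before formaldehyde fixation, imaged by high-content fluorescence; bidirectional fit versus DMSO.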

Test [2] in a line: APR_HepG2_MitoticArrest_72hr: Apredica 72-hour HepG2 Assay for Mitotic Arrest (AID 2282918). The conditions noted are these: high-content imaging, actives raise or lower the signal. In short, it runs like this:
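Read-out is phospho-histone H3 immunofluorescence with Hoechst nuclear segmentation, imaged at 20x. Human HepG2 liver cells received ten concentrations (0.39–200 uM, final DMSO 0.5% v/v) for 72 hr before fixation. Gain or loss of signal was fitted relative to DMSO.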

Test [3] is described as follows: APR_HepG2_MicrotubuleCSK_72hr: Apredica 72-hour HepG2 Assay for Microtubule CSK Stabilty (AID 2282919). The following applies: HepG2 microtubule cytoskeleton, high-content imaging, actives raise or lower the signal. In short, it runs like this: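 HepG2 cells were exposed 72 hr to compound at 0.39–200 uM in duplicate (0.5% DMSO final), then fixed and permeabilized. Alpha-tubulin immunofluorescence was imaged by high-content microscopy, with bidirectional fitting against DMSO and taxol as positive control.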

Test [4] is described as follows: APR_HepG2_P-H2AX_24hr: Apredica 24-hour HepG2 Assay for H2AX Phosphorylation (AID 2282920). The conditions noted are these: high-content imaging, actives raise or lower the signal. In a few lines:
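HepG2, 24 hr, cpd 0.39–200 uM (10 conc, duplicate), DMSO 0.5% v/v final. Fix 3.7% formaldehyde, Triton X-100 permeabilize, anti-phospho-H2A.x 1:200 + Hoechst 2 ug/mL. Imaged, bidirectional fit vs DMSO.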

Test [5] can be described thus: APR_HepG2_StressKinase_72hr: Apredica 72-hour HepG2 Assay for Stress Kinase (AID 2282921). The conditions noted are these: HepG2 stress kinase (phospho-c-Jun) imaging, actives raise or lower the signal. In short, it runs like this:
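Dose 0.39–200 uM (10 pts, duplicate), 0.5% DMSO; 72 h; fix 3.7% formaldehyde 30 min RT; Triton permeabilize; anti-phospho-c-Jun/Cy3 + Hoechst 60 min RT; image 20x; fit gain/loss vs DMSO.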

Test [6] is described as follows: APR_HepG2_StressKinase_24hr: Apredica 24-hour HepG2 Assay for Stress Kinase (AID 2282922). The conditions noted are these: HepG2 stress kinase (phospho-c-Jun) imaging, actives raise or lower the signal. In short, it runs like this:
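HepG2 cells exposed 24 h to 0.39–200 uM compound in duplicate (0.5% v/v DMSO final). Cells fixed in 3.7% formaldehyde, permeabilized and immunostained for phospho-c-Jun; read by high-content fluorescence imaging, fitted bidirectionally against DMSO.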

Test [7] in a line: APR_HepG2_p53Act_72hr: Apredica 72-hour HepG2 Assay for p53 Activation (AID 2282923).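 Note: average cellular p53 protein immunofluorescence intensity in HepG2 cells.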 The conditions noted are these: high-content imaging, actives raise or lower the signal. In short, it runs like this: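 10-pt conc. 0.39–200 uM, duplicate, 0.5% DMSO; 72 hr exposure; 3.7% formaldehyde fix, 0.5% Triton perm; sheep anti-p53/Cy5 + Hoechst; ArrayScan 20x, 6 images/well; gain/loss fit vs DMSO.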

Test [8] in a line: APR_HepG2_MitoMass_72hr: Apredica 72-hour HepG2 Assay for Mitochondrial Mass (AID 2282924).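 Note: MitoTracker Red CMXRos stain intensity per cell imaged as mitochondrial mass.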 The conditions noted are these: high-content imaging, actives raise or lower the signal. In a few lines:
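HepG2 cells dosed 72 hr at 0.39–200 uM (0.5% DMSO), in duplicate. MitoTracker Red CMXRos 250 nM loaded 30 min before formaldehyde fixation; high-content fluorescence imaging, bidirectional fit versus DMSO.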

Test [9] can be described thus: APR_HepG2_NuclearSize_72hr: Apredica 72-hour HepG2 Assay for Nuclear Size (AID 2282925). The conditions noted are these: high-content imaging, actives raise or lower the signal. In short, it runs like this:
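HepG2 cells dosed 72 h at 0.39–200 uM (10 concentrations, duplicate) in 0.5% v/v DMSO final. Fixed, Hoechst 33342-stained nuclei imaged; nuclear diameter measured by automated image analysis. Bidirectional fit versus DMSO.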

Activity calls are given as the source filed them. Rule for the calls: active = hit-call score of the fitted dose curve at least 0.9, where 1 is the maximum; inactive = score below 0.9.

For the molecule `Cc1ccc(S(=O)(=O)O)cc1C`, the molecule was called inactive in test [1], in test [2], in test [3], in test [4], in test [5] and in test [6]. Further, the molecule was classed as inactive in [7] and in test [9]. The AC50 – broadly, the concentration giving half of the maximal activity seen – in test [8] was 0.0391 µM (active).

Take `CC[C@H](C)C(=O)O[C@H]1C[C@@H](C)C=C2C=C[C@H](C)[C@H](CC[C@@H]3C[C@@H](O)CC(=O)O3)[C@H]21`: the molecule was called inactive in test [1], in [3], in test [5], in test [6] and in test [9]. In addition, the AC50 in [2] was 4.53 µM (active); in test [4] it was 2.46 µM (active); in test [7] it was 3.64 µM (active); in test [8], 131 µM (active).

For `CC(C)=CCC/C(C)=C\CO`, the result in test [1], in test [2], in test [3], in [4], in test [5] and in test [6] was inactive. Besides, the molecule was called inactive in test [7] and in test [9]. Besides, the AC50 in [8] was 94.5 µM (active).

Turning to `Nc1nc2ncc(CNc3ccc(C(=O)N[C@@H](CCC(=O)O)C(=O)O)cc3)nc2c(=O)[nH]1`, the outcome in test [1], in [2], in test [3], in test [4], in [5] and in test [6] was inactive. Further, the molecule was called inactive in [7], in test [8] and in [9].

As to `Cc1ccc(O)cc1`, the outcome in test [1], in test [2], in test [3], in test [4], in test [5] and in test [6] was inactive. Also, the result in test [7], in [8] and in test [9] was inactive.

Take `CC(C)CC(C)(O)C#CC(C)(O)CC(C)C` (configuration not stated): the call in [1], in test [2], in test [3], in [4], in test [5] and in test [6] was inactive. In addition, the result in test [7], in [8] and in [9] was inactive.

`COC(=O)c1ccccc1O`: the result in test [1], in test [2], in test [3], in test [4], in test [5] and in test [6] was inactive. In addition, the molecule was called inactive in test [7], in test [8] and in [9].

Consider `Cc1ccc(C)c(O)c1`, for which the result in test [1], in test [2], in [3], in [4], in [5] and in test [6] was inactive. Further, the call in test [7], in [8] and in [9] was inactive.

For `O=C(O)c1cccc(N(Cc2cccnc2)c2ccc(OC(F)F)c(OC(F)F)c2)c1`, the call in test [1], in test [3], in test [6] and in [8] was inactive. The AC50 in test [2] is 4.04 µM (active); in test [4], 30.8 µM (active); in test [5], 15.4 µM (active); in test [7], 4.01 µM (active); in test [9] it was 17.4 µM (active).

Take `O=P(OC(CCl)CCl)(OC(CCl)CCl)OC(CCl)CCl`: the AC50 is 50 µM (active) in test [1], 39.6 µM (active) in test [2], 43.4 µM (active) in test [4] and 59.2 µM (active) in test [5]. In addition, the molecule was classed as inactive in test [3], in test [6], in test [7], in test [8] and in [9].

As for `CCn1nc(Cc2ccccc2)cc1C1CCN(C[C@H]2C[C@H](N(C)[C@@H](C(=O)O)C(C)C)C[C@@H]2c2cccc(F)c2)CC1`, the molecule was classed as inactive in test [1], in test [3], in [4], in test [5], in test [6] and in [7]. Moreover, the molecule was classed as inactive in [8] and in test [9]. The AC50 in test [2] was 113 µM (active).

As to `O=c1[nH]c2ccc(S(=O)CCN3CCC(Cc4ccc(F)cc4)CC3)cc2o1` (configuration not stated), the molecule was called inactive in [1], in test [2], in [3], in test [4], in test [5] and in test [6]. The molecule was called inactive in test [7], in test [8] and in test [9].

`C=CCCCCCCCCC(=O)O`: the molecule was classed as inactive in [1], in test [2], in test [3], in test [4], in test [5] and in test [6]. In addition, the outcome in test [7], in [8] and in test [9] was inactive.

For the molecule `CC(C)CCCCCCCOC(=O)CCCCC(=O)OCCCCCCCC(C)C`, the outcome in test [1], in [2], in test [3], in test [4], in test [5] and in test [6] was inactive. The result in test [7], in [8] and in test [9] was inactive.

On to `CC/C(=C\C(=N/O)C(N)=O)C(C)[N+](=O)[O-]` (configuration not stated), for which the result in test [1], in [2], in test [3], in [4], in test [5] and in test [6] was inactive. The call in test [7], in test [8] and in test [9] was inactive.

In the case of `O=C(O)c1cccc(Oc2ccccc2)c1`, the call in test [1], in [2], in test [3], in test [4], in test [5] and in test [6] was inactive. Further, the outcome in [7], in [8] and in [9] was inactive.

For the molecule `O=C(O)c1cc(N=Nc2ccc(S(=O)(=O)Nc3ccccn3)cc2)ccc1O`, the AC50 in [1] is 88.8 µM (active). In addition, the molecule was classed as inactive in test [2], in [3], in test [4], in test [5], in [6] and in test [7]. In addition, the result in [8] and in test [9] was inactive.

As for `CC[C@H]1OC(=O)[C@H](C)[C@@H](O[C@H]2C[C@@](C)(OC)[C@@H](O)[C@H](C)O2)[C@H](C)[C@@H](O[C@@H]2O[C@H](C)C[C@H](N(C)C)[C@H]2O)[C@](C)(O)C[C@@H](C)C(=O)[C@H](C)[C@@H](O)[C@]1(C)O`, the molecule was classed as inactive in test [1], in [2], in test [3], in [4], in test [5] and in test [6]. In addition, the molecule was called inactive in test [7], in [8] and in [9].

With `CCOCCO`, the outcome in [1], in test [2], in test [3], in [4], in [5] and in test [6] was inactive. In addition, the molecule was called inactive in test [7], in [8] and in test [9].

Take `COCCOc1cc2cc(C(=O)NC3CCN(C(C)C)CC3)n(CC(=O)Nc3ccc(Cl)cn3)c2cn1`: the result in test [1], in test [5], in test [6], in test [7], in test [8] and in test [9] was inactive. For the same molecule, the AC50 in test [2] is 63.2 µM (active); in [3] it was 83.7 µM (active); in test [4], 94.3 µM (active).

For `COc1ccc2sc(C(=O)Nc3nnn[nH]3)c(OC(C)C)c2c1`, the result in test [1], in test [2], in [3], in test [4], in test [5] and in test [6] was inactive. Further, the call in [7], in test [8] and in test [9] was inactive.

For `C1N2CN3CN1CN(C2)C3`, the outcome in test [1], in test [2], in test [3], in [4], in test [5] and in test [6] was inactive. Further, the outcome in test [7], in test [8] and in [9] was inactive.

As for `CC(C)=CCCC(C)=CC=O`, the molecule was classed as inactive in test [1], in test [2], in [3], in test [4], in test [5] and in [6]. The call in test [7], in [8] and in test [9] was inactive.
